Source: PubChem BioAssay AID1159580 (chemical genetic matrix, 2015)
The whole screen tested about 5,500 compounds, of which about 2,000 (36%) were called active. About 18% were inconclusive and are not listed. Rule as the data show it: active = normalized growth mostly below about 0.91 (no sharp cut-off); inconclusive = no clear call, values can overlap the other calls; inactive = mostly above about 0.92. The list shows a part of the results.

Experiment: chemical genetic growth profiling, strain panel (AID 1159580);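 also: tested at 20 µM; growth read once vehicle control cultures reached saturation at 30 °C; 1 = growth at the plate median or of vehicle wells; lower values mean less growth of the strain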
Details: growth OD

Measured: normalized growth

COC(=O)CC1C2(C)CC34OC5(C)OC6(C7/C(=C(/O)C(C)C)C(=O)OC(c8ccoc8)C7(C)C(OC(=O)C(C)C)C(OC)C6(O5)C13C)C(OC)C4(OC)C2OC(C)=O (stereo not drawn)
inactive: S. cerevisiae deletion strains, locus YAL013W, strain DEP1, hits give low values 0.997 | S. cerevisiae deletion strains, locus YBR021W, strain FUR4, hits give low values 1.02 | S. cerevisiae deletion strains, locus YBR229C, strain ROT2, hits give low values 1 | S. cerevisiae deletion strains, locus YCL029C, strain bik1, hits give low values 0.99 | S. cerevisiae deletion strains, locus YDL035C, strain GPR1, hits give low values 1.02 | S. cerevisiae deletion strains, locus YDL074C, strain BRE1, hits give low values 1.01 | S. cerevisiae deletion strains, locus YDL101C, strain DUN1, hits give low values 1.01 | S. cerevisiae deletion strains, locus YDL134C, strain PPH21, hits give low values 1.01 | S. cerevisiae deletion strains, locus YDL185W, strain tfp1, hits give low values 0.991 | S. cerevisiae deletion strains, locus YDL192W, strain arf1, hits give low values 0.994 | S. cerevisiae deletion strains, locus YDR101C, strain arx1, hits give low values 0.991 | S. cerevisiae deletion strains, locus YDR162C, strain NBP2, hits give low values 1.01 | S. cerevisiae deletion strains, locus YDR318W, strain mcm21, hits give low values 0.988 | S. cerevisiae deletion strains, locus YDR388W, hits give low values 0.995 | S. cerevisiae deletion strains, locus YDR502C, strain sam2, hits give low values 0.988 | S. cerevisiae deletion strains, locus YEL061C, strain CIN8, hits give low values 0.994 | S. cerevisiae deletion strains, locus YER110C, hits give low values 0.988 | S. cerevisiae deletion strains, locus YER155C, strain BEM2, hits give low values 1 | S. cerevisiae deletion strains, locus YER167W, strain BCK2, hits give low values 1.02 | S. cerevisiae deletion strains, locus YGL078C, strain dbp3, hits give low values 0.979 | S. cerevisiae deletion strains, locus YGL086W, strain mad1, hits give low values 0.975 | S. cerevisiae deletion strains, locus YGL248W, strain PDE1, hits give low values 1.01 | S. cerevisiae deletion strains, locus YGR078C, strain PAC10, hits give low values 1.02 | S. cerevisiae deletion strains, locus YGR135W, strain pre9, hits give low values 0.987 | S. cerevisiae deletion strains, locus YGR229C, strain SMI1, hits give low values 1 | S. cerevisiae deletion strains, locus YGR252W, strain gcn5, hits give low values 0.937 | S. cerevisiae deletion strains, locus YHR030C, strain SLT2, hits give low values 1.01 | S. cerevisiae deletion strains, locus YHR079C, strain IRE1 (second series), hits give low values 0.985 | S. cerevisiae deletion strains, locus YHR094C, strain hxt1, hits give low values 0.989 | S. cerevisiae deletion strains, locus YHR129C, strain ARP1, hits give low values 1.01 | S. cerevisiae deletion strains, locus YHR200W, strain rpn10, hits give low values 0.99 | S. cerevisiae deletion strains, locus YIL066C, strain RNR3, hits give low values 1.03 | S. cerevisiae deletion strains, locus YIL073C, strain SPO22, hits give low values 1.03 | S. cerevisiae deletion strains, locus YIL125W, strain kgd1, hits give low values 0.991 | S. cerevisiae deletion strains, locus YIR030C, strain dcg1, hits give low values 0.996 | S. cerevisiae deletion strains, locus YJL095W, strain BCK1, hits give low values 1.03 | S. cerevisiae deletion strains, locus YJL134W, strain LCB3, hits give low values 1.01 | S. cerevisiae deletion strains, locus YJL168C, strain set2, hits give low values 0.986 | S. cerevisiae deletion strains, locus YJL187C, strain SWE1 (second series), hits give low values 1.01 | S. cerevisiae deletion strains, locus YJR043C, strain POL32, hits give low values 1.01 | S. cerevisiae deletion strains, locus YJR075W, strain HOC1, hits give low values 1.01 | S. cerevisiae deletion strains, locus YKL009W, strain mrt4, hits give low values 0.984 | S. cerevisiae deletion strains, locus YKL068W, hits give low values 1 | S. cerevisiae deletion strains, locus YKL085W, strain MDH1 (second series), hits give low values 1 | S. cerevisiae deletion strains, locus YKL085W, strain MDH1, hits give low values 1 | S. cerevisiae deletion strains, locus YKR001C, strain vps1, hits give low values 0.988 | S. cerevisiae deletion strains, locus YLR039C, strain RIC1, hits give low values 1.04 | S. cerevisiae deletion strains, locus YLR058C, strain SHM2, hits give low values 1.01 | S. cerevisiae deletion strains, locus YLR102C, strain apc9, hits give low values 0.988 | S. cerevisiae deletion strains, locus YLR262C, strain YPT6, hits give low values 1.05 | S. cerevisiae deletion strains, locus YLR268W, strain sec22, hits give low values 0.989 | S. cerevisiae deletion strains, locus YLR330W, strain CHS5, hits give low values 1.01 | S. cerevisiae deletion strains, locus YLR342W, strain FKS1 (second series), hits give low values 0.999 | S. cerevisiae deletion strains, locus YLR371W, strain rom2, hits give low values 0.983 | S. cerevisiae deletion strains, locus YLR418C, strain cdc73, hits give low values 1.01 | S. cerevisiae deletion strains, locus YML016C, strain PPZ1, hits give low values 1 | S. cerevisiae deletion strains, locus YML032C, strain rad52, hits give low values 0.985 | S. cerevisiae deletion strains, locus YML124C, strain tub3, hits give low values 0.99 | S. cerevisiae deletion strains, locus YMR078C, strain ctf18, hits give low values 0.994 | S. cerevisiae deletion strains, locus YMR223W, strain ubp8, hits give low values 0.994 | S. cerevisiae deletion strains, locus YMR307W, strain GAS1, hits give low values 1.05 | S. cerevisiae deletion strains, locus YNL067W, strain RPL9B, hits give low values 1 | S. cerevisiae deletion strains, locus YNL233W, strain BNI4, hits give low values 1.04 | S. cerevisiae deletion strains, locus YNL250W, strain rad50, hits give low values 1.02 | S. cerevisiae deletion strains, locus YNL271C, strain bni1, hits give low values 0.992 | S. cerevisiae deletion strains, locus YNL298W, strain CLA4, hits give low values 0.987 | S. cerevisiae deletion strains, locus YNL307C, strain MCK1, hits give low values 0.996 | S. cerevisiae deletion strains, locus YNL322C, strain KRE1, hits give low values 1 | S. cerevisiae deletion strains, locus YNR052C, strain pop2, hits give low values 0.977 | S. cerevisiae deletion strains, locus YOL012C, strain htz1 0.95 | S. cerevisiae deletion strains, locus YOL147C, strain pex11, hits give low values 0.984 | S. cerevisiae deletion strains, locus YOR061W, strain CKA2, hits give low values 1.01 | S. cerevisiae deletion strains, locus YOR069W, strain VPS5, hits give low values 1.01 | S. cerevisiae deletion strains, locus YOR136W, strain idh2, hits give low values 0.991 | S. cerevisiae deletion strains, locus YOR144C, strain elg1, hits give low values 0.989 | S. cerevisiae deletion strains, locus YOR184W, strain ser1, hits give low values 0.976 | S. cerevisiae deletion strains, locus YOR316C, strain cot1, hits give low values 0.992 | S. cerevisiae deletion strains, locus YPR119W, strain clb2, hits give low values 0.982 | S. cerevisiae deletion strains, locus YPR141C, strain kar3, hits give low values 0.998 | S. cerevisiae deletion strains, locus YPR163C, strain tif3, hits give low values 0.999 | S. cerevisiae deletion strains, locus YPR167C, strain met16, hits give low values 0.99 | S. cerevisiae deletion strains, strain wtn01, hits give low values 0.974 | S. cerevisiae strains, strain wild type, hits give low values 1.01
